# High-throughput results: PubChem BioAssay, National Center for Advancing Translational Sciences (NCATS)
# ELG1 genotoxic – inducers of genotoxicity in HEK293T ELG1-luciferase cells; HEK293T ELG1-luciferase reporter, luminescence, 16 h; Potency, µM (highest dose often 46 µM), hits mostly activators; hit rate 1.3% among 330,000; note: nearly all actives have a fitted effect of over 60% in size
#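 HEK293T cells expressing luciferase-tagged ELG1 were treated with compound or DMSO for 16 hr at 37°C. Luciferase activity was then read after 30 min with ONE-Glo at room temperature; rising signal flags genetic stress.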
# NPC1 prom act – activators of NPC1 promoter | Huh7 NPC1 promoter luciferase reporter, 24 h | Potency, µM (top dose mostly 9.22 µM), most hits filed as activators | hit rate 2.4% among 320,000 | AID 485313; note: nearly all actives have a fitted effect of over 60% in size
#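 Luciferase expression driven by the NPC1 promoter was measured in stably transfected Huh7 cells after a 24 h compound incubation, using a luciferase reagent and a luminescence read.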
# Rab9 promoter act – activates the Rab9 promoter; Huh7 Rab9 promoter-luciferase reporter, luminescence, 24 h; Potency, µM (series often up to 9.22 µM), most hits filed as activators; hit rate 2.8% among 320,000; note: nearly all actives have a fitted effect of over 60% in size
#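 Quantitative HTS format; Huh7 Rab9-luciferase reporter cells (1500/well) receive compound 2 h post-plating, incubate 24 h at 37 °C, then get luciferase reagent for 10 min before luminescence reading.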
# SMN2 splice enh – increases expression of the SMN2 splice variant; hit rate 2.8% among 210,000; AID 1458; HEK293 SMN2-luciferase splicing reporter, luminescence, 30-36 h; Potency, µM (highest dose often 46.1 µM), most hits filed as activators; note: nearly all actives have a fitted effect of over 55% in size
#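 HEK293 cells carry an SMN2 minigene-luciferase reporter in which exon 7 inclusion puts luciferase in frame. Cells were seeded at 2000 cells/well, attached for 10-12 hours, then exposed to compounds for 30-36 hours at 37C before ONE-Glo luminescence.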
# FLuc modulator – inhibits or activates purified firefly luciferase, miR-21 counter-screen. AID 588342. Potency, µM (doses to about 57.5 µM), actives largely listed as inhibitors. hit rate 6.9% among 360,000. purified FLuc, Km substrates, luminescence inhibition. P08659; note: nearly all actives have a fitted effect of over 55% in size
# Target sequence (P08659 whole entry, looked up): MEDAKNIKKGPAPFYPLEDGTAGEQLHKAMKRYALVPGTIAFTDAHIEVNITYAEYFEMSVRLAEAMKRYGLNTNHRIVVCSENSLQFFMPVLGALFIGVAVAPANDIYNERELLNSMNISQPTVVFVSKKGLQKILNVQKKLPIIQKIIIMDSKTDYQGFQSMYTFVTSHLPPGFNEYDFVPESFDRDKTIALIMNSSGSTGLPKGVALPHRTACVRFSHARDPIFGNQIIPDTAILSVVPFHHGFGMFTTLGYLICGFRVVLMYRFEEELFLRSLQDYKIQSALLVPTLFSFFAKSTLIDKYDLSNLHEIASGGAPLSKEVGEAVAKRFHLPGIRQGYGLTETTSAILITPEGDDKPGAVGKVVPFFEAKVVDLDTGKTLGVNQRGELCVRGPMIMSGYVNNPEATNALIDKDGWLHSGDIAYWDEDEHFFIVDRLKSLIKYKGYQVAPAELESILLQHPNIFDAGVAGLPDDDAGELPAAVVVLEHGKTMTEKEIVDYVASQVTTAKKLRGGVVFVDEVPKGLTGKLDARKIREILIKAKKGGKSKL
#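 Purified P. pyralis luciferase (10nM final) with 10uM D-luciferin and 10uM ATP (Km levels) in 50mM Tris acetate pH 7.5, 10mM Mg acetate, 0.01% Tween-20, 0.05% BSA; qHTS 6-point titration, ~60 µM downward; luminescence read.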
# Numbers stand for hits; i = inactive; ? = inconclusive; nt = no result shown; [ ] = dose if it differs, or a comment. Most compounds without a hit are left out; they make up all but 7.5% or so of the library. Calls come from the whole dose curve; as a rule, active = well fitted curve in the direction sought with a large enough effect; inconclusive = small, poorly fitted or top-dose-only effect, or another doubt; inactive = no such curve, though single readings can be large; an effect the other way counts as inactive or inconclusive.
SMILES,ELG1 genotoxic,NPC1 prom act,Rab9 promoter act,SMN2 splice enh,FLuc modulator
O=C(O)c1ccc(COc2ccc(Cl)cc2)o1,?,i,i,11µM,27µM
CC(=NC1CC1)C1=C(O)c2ccccc2C1=O,?,i,?,i,16.9µM
COc1ccc(CNc2ccc(Br)cc2)cc1,?,?,?,i,24µM
CCN1C(=O)/C(=C/C=C2/SCCN2C)SC1=S,?,0.45µM,0.45µM,?,0.85µM
CCc1ccc(CSc2nccn2-c2ccccc2)cc1,i,i,i,i,i
CN(CC(=O)Nc1ccc(F)cc1)C(=O)COC(=O)c1ccccc1,i,i,i,nt,i
CC(C)c1ccc(O)c(NC(=S)NC(=O)c2ccc3c(c2)OCO3)c1,i,2.24µM,?,nt,6.75µM
CCC(=O)Nc1cccc(Oc2nc(C)cc(C)c2C#N)c1,i,i,i,i,i
CCOC(=O)Nc1cc(Br)c2c(c1)OCCO2,23µM,i,i,nt,?
Cc1ccc2nc(NS(=O)(=O)c3ccc(Cl)cc3)c(Nc3ccc(C(=O)O)cc3)nc2c1,nt,nt,nt,i,11µM
Cc1ccc(Nc2nc(C(=O)NCc3ccco3)cs2)cc1,i,i,i,i,24µM
COCCN1C(=O)C(=O)/C(=C(/O)c2ccc(S(=O)(=O)N3CCOCC3)cc2)C1c1ccc(O)cc1 (configuration not stated),i,i,i,nt,i
COc1cccc(N2CC(O)=C(c3nc4ccccc4s3)C2=N)c1,?,i,i,?,21µM
CC(C)(C)c1ccc(C(=O)Cn2nc(C(=O)O)c3ccccc3c2=O)cc1,i,i,i,nt,9.5µM
Cc1cc2nc(-c3ccc(NC(=O)c4ccccc4F)cc3)oc2cc1C,nt,nt,nt,i,i
CCOc1ccc(/C=N/NC(=O)c2csc(C)c2C)c(OCC)c1,i,i,i,i,i
CCc1nnc(NC(=O)c2ccc(OC)cc2OC)s1,?,0.447µM,0.447µM,2µM,2.13µM
COc1ccc(C(c2c(C)[nH]n(-c3ccccc3)c2=O)c2c(C)[nH]n(-c3ccccc3)c2=O)cc1OC,i,i,i,i,19µM
Cc1ccc(S(=O)(=O)N(CC(=O)N2CCC(C(N)=O)CC2)c2cccc(C(F)(F)F)c2)cc1,i,i,i,i,i
c1csc(-c2nn3cnnc3c3ccccc23)c1,i,i,i,i,i
Nc1ccc(C(=O)N/N=C\c2ccc(OC(=O)c3ccccc3Cl)cc2)cc1,i,i,i,nt,?
Clc1c(-c2ccccc2)nc2ccccn12,?,4µM,2.5µM,nt,12µM
Cc1cccnc1NC(=S)Nc1ccc(Br)cc1Cl,?,3.2µM,3.2µM,25µM,4.8µM
Cc1ccc(C(=O)Nc2nc(=O)[nH]s2)cc1,i,i,i,i,24µM
CCN(CC)c1ccc(/C=N/NC(=O)CC(C)C)cc1,i,i,i,nt,?
SMILES,ELG1 genotoxic,NPC1 prom act,Rab9 promoter act,SMN2 splice enh,FLuc modulator
CCOC(=O)SC1=N/C(=C\c2ccc(N(C)C)cc2)C(=O)S1,i,i,i,i,9.53µM
O=C(c1ccco1)N1CCN(Cc2cc(=O)c(OCc3cccc(F)c3)co2)CC1,i,i,i,nt,i
CCCn1c(O)c(/C=C2\C=NN=C2c2ccccc2)sc1=S,i,i,i,i,i
CCn1c(CCc2ccccc2)nc2ccccc21,i,i,i,nt,17µM
O=C(Nc1ccc(Cl)cc1[N+](=O)[O-])c1ccc2c(c1)OCCO2,4.11µM,0.562µM,0.447µM,nt,?
CCCN=C(C)c1c(-c2ccccc2)[nH]n(-c2nc3ccccc3s2)c1=O,i,?,i,i,?
CCOc1ccc(C(=O)Nc2cccc(-c3ccc(N4CCOCC4)nn3)c2)cc1OCC,i,?,4µM,nt,1.2µM
O=C(CN1C(=O)c2ccccc2S1(=O)=O)c1ccc(F)c(F)c1,i,?,?,nt,10.7µM
O=C(COC(=O)/C=C/c1cccc(Cl)c1)Nc1ccc2[nH]c(=O)[nH]c2c1,i,i,i,nt,i
O=C(/C=C/c1ccccc1)N/C(=C\c1ccco1)C(=O)NCCO,i,i,i,i,i
Cc1nnc2c3cnn(-c4ccc(Cl)cc4)c3ncn12,20.6µM,?,?,i,?
COc1ccc(OCc2cc(C(=O)NC(C)Cn3cncn3)no2)c(Cl)c1 (configuration not stated),?,?,?,nt,12µM
CCn1cc(/C=C(\NC(=O)c2ccc(OC)c(OC)c2)C(=O)NCCCN2CCOCC2)c2ccccc21,i,i,i,nt,i
CC1CC(C)CN(S(=O)(=O)c2ccc(NC(=O)C3CSC4(C)CCC(=O)N34)cc2)C1 (configuration not stated),i,i,i,nt,i
CC(=O)Nc1ccc(-c2csc(NNC(=O)c3ccccc3)n2)cc1,i,i,i,i,i
COc1ccc(-c2noc(CSc3nc4ccccc4[nH]3)n2)cc1,nt,nt,nt,i,i
COc1ccc2sc(NC(=O)CC(C)C)nc2c1,18.4µM,?,4.47µM,?,10.7µM
CCN(CC)c1ccc(/C=N/NC(=O)OC(C)(C)C)cc1,?,?,2.82µM,nt,10.7µM
CC(=O)Nc1ccc(S(=O)(=O)Nc2ccc(-c3cn4c(C)csc4n3)cc2)cc1,nt,nt,nt,nt,17µM
O=C1CCCN1c1ccc(S(=O)(=O)N2CCN(c3ccccn3)CC2)cc1,i,i,i,i,i
CCCCCCCCNC(=O)CC(NS(=O)(=O)c1ccc(NC(C)=O)cc1)C(C)C (configuration not stated),i,i,i,i,i
CC1OC2(OC1C)C(=O)Nc1ccccc12 (configuration not stated),i,i,i,i,i
COC(=O)c1c(O)c2ccccc2[nH]c1=O,i,i,i,i,i
Cc1ccc(NC(=S)NNC(=O)c2nn(C)c(C)c2Cl)cc1,i,?,3.2µM,?,i
CC(C)=NNc1nc(-c2ccc([N+](=O)[O-])cc2)cs1,i,i,i,i,?
SMILES,ELG1 genotoxic,NPC1 prom act,Rab9 promoter act,SMN2 splice enh,FLuc modulator
O=c1[nH]c(SCc2ccc(F)cc2)nc2c1CCCC2,nt,nt,nt,nt,i
COc1cccc(C(=O)Nc2ccc(F)cc2F)c1,?,?,?,13µM,?
COc1ccc(CNC(=O)CCn2c(C)csc2=O)cc1,i,i,i,nt,nt
CCC1CSC(Nc2ccc(C(=O)/C=C/c3ccc(Oc4ccccc4)cc3)cc2)=N1 (configuration not stated),i,i,i,i,13.5µM
C(=N\n1cnnc1)/c1cccc(OCCOc2ccccc2)c1,i,2.82µM,1.41µM,11.2µM,?
Cc1nc(N)sc1-c1csc(Nc2cccc(C(=O)O)c2)n1,i,i,i,nt,7.57µM
O=C(Nc1ccc(C2CC2(Cl)Cl)cc1)c1ccccc1Br (configuration not stated),i,i,i,?,?
CCc1cc2c(=O)n(-c3ccccc3)cnc2s1,i,i,i,i,i
O=C(Nc1ccncc1)c1ccc2ccccc2c1,i,?,3.5µM,nt,17µM
CCc1nnc(NC(=O)c2sc3nc4c(cc3c2N)CCCCC4)s1,?,2.2µM,1.6µM,8.9µM,1.7µM
COc1ccc(Cl)cc1NS(=O)(=O)c1ccc2c(c1)NC(=O)CCS2,i,i,i,nt,i
